Experimental data from the supplement of paper PMC6805474.

Experiments:
[1] = tested on: Schistosoma mansoni schistosomula (LE); assay: XTT viability relative to DMSO control; higher = more viable (less active); details: 72 h; 10 µM
Experimental: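 XTT/PMS was then added for a further 24 h (72 h total) and A450 was read. % viability = (sample - heat-killed control)/(DMSO control - heat-killed control) x 100, from duplicate wells in two independent experiments.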

[2] = tested on: Schistosoma mansoni schistosomula (NMRI); assay: phenotypic severity score (0-4); higher = more antischistosomal effect, active = 2 or more; details: 10 µM
[3] = tested on: Schistosoma mansoni schistosomula (Liberian); assay: drug effect (1 - score/DMSO control score) (fraction); higher = more antischistosomal effect, active = 0.5 or more; extreme values may be limits of the assay; details: 10 µM
Method in brief: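 Schistosomula of the Liberian strain of Schistosoma mansoni were mechanically transformed from cercariae, pre-incubated for at least 12 h, and placed at 50 per well in flat-bottom 96-well plates with Medium 199 containing 5% FCS. Compounds were tested in duplicate at 10 µM at 37 °C and 5% CO2, alongside wells holding 0.1% DMSO. Parasites were scored visually at 10× after 24, 48 and 72 h on a quarter-point scale running from 3 (normal) to 0 (dead). Drug effect came from the mean test-well score relative to the mean DMSO-well score, with negative values set to zero and plates accepted only when the DMSO wells averaged at least 2.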
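Throughout, for phenotypic severity score (0-4): visual microscopic scoring of shape, motility and density changes versus 0.5% DMSO solvent controls, one point per descriptor, degeneracy or death scored 4, mean of duplicate wells.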

Structure (SMILES)	XTT viability [1]	phenotypic severity score ([2]; 24 h)	phenotypic severity score ([2]; 48 h)	phenotypic severity score ([2]; 72 h)	drug effect ([3]; 24 h)	drug effect ([3]; 48 h)	drug effect ([3]; 72 h)
CC1CCCN(C(=O)C(C)Nc2cc(Cl)ccc2N2CCOCC2)C1 (stereo not given)	137%	0 (inactive)	0 (inactive)	0 (inactive)	0.15 (inactive)	0.222 (inactive)	0.375 (inactive)
c1ccc(-c2nc(NC3CCCCC3)cc(C3CC3)n2)nc1	16.4%	0 (inactive)	0 (inactive)	0 (inactive)	< 0 (inactive)	0.0811 (inactive)	0.152 (inactive)
COc1ccc(C(=N)N)cc1-c1cn(-c2ccc(C(=N)N)cc2)nn1	69.3%	0 (inactive)	0 (inactive)	0 (inactive)	0.05 (inactive)	0.0811 (inactive)	0.0909 (inactive)
COc1cccc(-c2cc3c(Nc4cccnc4)nccc3[nH]2)c1	104%	0 (inactive)	0 (inactive)	0 (inactive)	0.1 (inactive)	0.135 (inactive)	0.152 (inactive)
O=C(Nc1ccc(F)c(-c2nc3cc(-c4ccccc4)cnc3[nH]2)c1)N1CCCC1	111%	0 (inactive)	4 (active)	4 (active)	0.676 (active)	0.667 (active)	0.875 (active)
C[C@@H]1[C@H](O)[C@@H](C)/C=C/C=C/C=C/C=C/C=C/C=C/C=C/[C@H](O[C@@H]2O[C@H](C)[C@@H](O)[C@H](N)[C@@H]2O)C[C@@H]2O[C@](O)(C[C@@H](O)C[C@@H](O)[C@H](O)CC[C@@H](O)C[C@@H](O)CC(=O)O[C@H]1C)C[C@H](O)[C@H]2C(=O)O	95%	0 (inactive)	0 (inactive)	0 (inactive)	0.136 (inactive)	0.15 (inactive)	0.105 (inactive)
COc1ccc(-c2cnc3ccc(NCc4ccc(S(N)(=O)=O)cc4)nn23)cn1	125%	0 (inactive)	0 (inactive)	0 (inactive)	0.15 (inactive)	0.222 (inactive)	0.312 (inactive)
CCCCOC(=O)Nc1cc2nc(C3CCCCC3)[nH]c2cc1N1CCCC1	132%	3 (active)	4 (active)	4 (active)	0.15 (inactive)	0.389 (inactive)	0.562 (active)
CCS(=O)(=O)N(Cc1ccco1)Cc1cc2ccc(C)cc2nc1O	55.5%	0 (inactive)	1 (inactive)	0 (inactive)	0.2 (inactive)	0.333 (inactive)	0.5 (active)
CC1=Nc2ccc(Cl)cc2C(c2ccccc2)N1CCNC(=O)CN(C)C (stereo not given)	113%	0 (inactive)	0 (inactive)	0 (inactive)	0.35 (inactive)	0.333 (inactive)	0.375 (inactive)
NCC(=O)N1CCn2c(nc(-c3ccccc3)c2Nc2ccc3c(c2)OCO3)C1	129%	0 (inactive)	0 (inactive)	2 (active)	0.297 (inactive)	0.444 (inactive)	0.688 (active)
CC(C)n1nc(-c2cc3c(Cl)cccc3[nH]2)c2c(N)ncnc21	54.3%	4 (active)	4 (active)	4 (active)	0.55 (active)	0.667 (active)	1 (active)
CC1COC2(CCN(c3nc(=O)c4cc(C(F)(F)F)cc([N+](=O)[O-])c4s3)CC2)O1 (stereo not given)	80%	1 (inactive)	0 (inactive)	0 (inactive)	0.136 (inactive)	0.25 (inactive)	0.291 (inactive)
Cc1nn(C)cc1C(C)Nc1nncc(-c2ccc(C(F)(F)F)cc2)n1 (stereo not given)	77.5%	0 (inactive)	0 (inactive)	0 (inactive)	0.136 (inactive)	0.1 (inactive)	0.105 (inactive)
CC(=O)NCC1CN(c2ccc(-c3ccc(CO)cc3)c(F)c2)C(=O)O1 (stereo not given)	138%	0 (inactive)	1 (inactive)	0 (inactive)	0.1 (inactive)	0.111 (inactive)	0.0625 (inactive)
NC(CC(=O)c1ccc(Cl)cc1Cl)C(Cl)(Cl)Cl (stereo not given)	69.2%	0 (inactive)	0 (inactive)	0 (inactive)	0.0455 (inactive)	0.1 (inactive)	0.158 (inactive)
O=C(N[C@H](Cc1ccccc1)C(=O)Nc1ccccc1N1CCOCC1)c1cccs1	129%	0 (inactive)	0 (inactive)	0 (inactive)	0.2 (inactive)	0.167 (inactive)	0.188 (inactive)
Cc1cnc(CCNC(=O)c2cc(-c3ccc(Cl)cc3)cs2)[nH]1	79.7%	1 (inactive)	1 (inactive)	0 (inactive)	0.136 (inactive)	0.45 (inactive)	0.509 (active)
O=C([C@@H](c1ccc(Cl)cc1)c1cccnc1)N1CCN(c2ccc(C(F)(F)F)cc2)CC1	46.8%	0 (inactive)	2 (active)	4 (active)	0.75 (active)	0.722 (active)	0.75 (active)
C[C@H]1c2cccc(O)c2C(=O)C2=C(O)[C@]3(O)C(=O)C(C(N)=O)=C(O)[C@@H](N(C)C)[C@@H]3[C@@H](O)[C@@H]21	165%	0 (inactive)	0 (inactive)	0 (inactive)	0.2 (inactive)	0.297 (inactive)	0.222 (inactive)
